Assay results: PubChem BioAssay
Active and inactive are the calls of the source.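 The calls were made as follows: active = at least 20% inhibition of 6-phosphogluconate dehydrogenase activity; inactive = the rest.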 Where a SMILES comes first, the peptide text is derived from it.

Target: 6-phosphogluconate dehydrogenase, decarboxylating (Homo sapiens) (UniProt P52209)
Experiment: 6PGD enzyme inhibitors, primary screen, biochemical, human, recombinant enzyme, NADPH absorbance (AID 1159550)
Details: recombinant 6PGD, NADPH absorbance 341 nm; at 10 µM; hits give high values

Sequence of 6-phosphogluconate dehydrogenase, decarboxylating (Homo sapiens) (P52209 whole entry, looked up): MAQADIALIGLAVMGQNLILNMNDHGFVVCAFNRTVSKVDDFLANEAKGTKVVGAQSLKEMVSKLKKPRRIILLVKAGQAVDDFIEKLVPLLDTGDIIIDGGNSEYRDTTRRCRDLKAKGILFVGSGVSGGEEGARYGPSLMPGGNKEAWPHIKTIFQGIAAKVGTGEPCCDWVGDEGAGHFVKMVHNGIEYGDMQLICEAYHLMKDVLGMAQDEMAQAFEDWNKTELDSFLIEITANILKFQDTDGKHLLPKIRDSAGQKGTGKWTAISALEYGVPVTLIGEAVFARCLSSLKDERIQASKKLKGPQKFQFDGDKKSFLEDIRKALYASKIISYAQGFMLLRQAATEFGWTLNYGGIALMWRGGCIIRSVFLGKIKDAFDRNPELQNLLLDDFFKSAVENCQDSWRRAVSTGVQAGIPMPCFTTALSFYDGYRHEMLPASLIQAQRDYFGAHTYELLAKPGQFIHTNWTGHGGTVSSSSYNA

inhibition, inactive:
CS(=O)(=O)CCCCN=C=S 1.33%, CC(=O)OC1CC[C@@]2(C)C(CC[C@]3(C)C2CCC2C4CC(C)(C)CCC4(C(=O)O)CC[C@]23C)C1(C)C (stereo partly drawn) 5.8%, CC1(C)C(=O)C=C[C@]2(C)C3CC[C@@]4(C)[C@H](c5ccoc5)OC(=O)[C@H]5O[C@]54[C@]3(C)C(=O)C[C@@H]12 (stereo partly drawn) 1.03%, Oc1cc(O)cc(/C=C/c2ccccc2)c1 -1.17%, CC(=O)OC1C=C(C)C(COc2ccc3ccc(=O)oc3c2)C2(C)CCC(O)C(C)(C)C12 (stereo not drawn) 9.19%, OC[C@@H](O)C(O)[C@H](O)CO -0.48%, O=C(O[C@@H]1Cc2c(O)cc(O)cc2O[C@@H]1c1cc(O)c(O)c(O)c1-c1c([C@H]2Oc3cc(O)cc(O)c3C[C@H]2O)cc(O)c(O)c1O)c1cc(O)c(O)c(O)c1 1.5%, C[C@H](CCC(=O)O)[C@H]1CC[C@H]2[C@@H]3C[C@H](O)[C@@H]4C[C@H](O)CC[C@]4(C)[C@H]3CC[C@]12C 2.54%, O=C1C=CC2=C3c4cc(O)c(O)cc4CC3(O)COC2=C1 (stereo not drawn) 4.16%, O=C(O)C=CC=Cc1ccccc1 8.52%, CC(=O)OC1CCC2(C)C(CCC3C2CCC2(C)C3CC3OC4(CCC(C)CO4)C(C)C32)C1 (stereo not drawn) 4.61%, C=CC(C1=CC(=O)C(OC)=C(OC)C1=O)c1ccccc1 (stereo not drawn) 3.55%, N[C@@H](Cc1ccccc1)C(=O)N[C@@H](Cc1ccc(O)cc1)C(=O)O (H-Phe-Tyr-OH) -6.19%
